Assay outcomes: PubChem, National Center for Advancing Translational Sciences (NCATS)
BRCA1 expr act = increases BRCA1 expression. MCF7-BRCA1-FFLuc reporter, luminescence, 48 h; response scale: scaled: vehicle 0%, 10 µM genistein 100%. Potency, µM (highest dose often 46.1 µM), without a hit: at the top dose activation, actives largely listed as activators. 380,000 tested, 1.1% active. AID 624202; note: potency is the fitted concentration of half-maximal effect; nearly all actives have a fitted effect of over 80% in size
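Quantitative HTS in MCF7 cells stably reporting BRCA1 expression via firefly luciferase. Compound treatment lasts 48 h at 37 °C in phenol-red free MEM. Activation is expressed relative to genistein at 10 microM and DMSO.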
D3 antag = antagonists of human D3 dopamine receptor; AID 652054; max response, negative = inhibition, %; 360,000 tested, 2.5% active; D3R cells, DiscoveRx beta-arrestin luminescence, antagonist mode; hits give low values; P35462; in the data active = max response below about -50%; inconclusive = no clear call, values can overlap the other calls; note: % is set by controls: 0 for no effect and ±100 for the full control effect
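Cells expressing the human receptor were seeded at 1500 cells/well, incubated overnight at 37 degrees C in 5% CO2, then exposed to library compounds with dopamine controls for 90 minutes at 37 degrees C before luminescent detection.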
RGS4 inh = blocks human RGS4-accelerated GTP hydrolysis | P49798 | Transcreener GDP fluorescence polarization, RGS4-accelerated GTP hydrolysis | Potency, µM (series often up to 114 µM), without a hit: at the top dose activity change, negative = inhibition, usual class: inhibitors | 390,000 tested, 0.039% active | AID 504845; note: potency is the fitted concentration of half-maximal effect; % is set by controls: 0 for no effect and ±100 for the full control effect; nearly all actives have a fitted effect of over 75% in size
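MLSMR compounds (23 nl, pin-transferred) preincubated 10 min at room temperature with a 500nM (2x) first reagent, then RGS4 at 900nM (2x) plus Transcreener GDP mix added; fluorescence polarization (620/688 nm) read before and after 90 min at 30 °C.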
B2AR arrestin = agonists driving beta-arrestin recruitment to human beta2-adrenergic receptor; P07550; beta-arrestin recruitment to beta2AR, cell-based reporter; Potency, µM (doses to about 46.1 µM), for the others: top-dose activation, hits mostly activators; 330,000 tested, 0.02% active; AID 492947;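 note: potency is the fitted concentration of half-maximal effect; 0% = DMSO controls and full agonism = EC100 isoproterenol or metaproterenol; nearly all actives have a fitted effect of over 65% in size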
PTHR1 ag = activates the human parathyroid hormone receptor PTHR1 | Q03431 | HEK293 GP2 PTHR1 cells, GloSensor cAMP luminescence, 1 h | Potency, µM (highest dose often 115 µM), without a hit: at the highest dose activation, most hits filed as activators | 410,000 tested, 0.075% active | AID 743266; note: potency is the fitted concentration of half-maximal effect; nearly all actives have a fitted effect of over 55% in size
Target sequence (Q03431 whole entry, looked up): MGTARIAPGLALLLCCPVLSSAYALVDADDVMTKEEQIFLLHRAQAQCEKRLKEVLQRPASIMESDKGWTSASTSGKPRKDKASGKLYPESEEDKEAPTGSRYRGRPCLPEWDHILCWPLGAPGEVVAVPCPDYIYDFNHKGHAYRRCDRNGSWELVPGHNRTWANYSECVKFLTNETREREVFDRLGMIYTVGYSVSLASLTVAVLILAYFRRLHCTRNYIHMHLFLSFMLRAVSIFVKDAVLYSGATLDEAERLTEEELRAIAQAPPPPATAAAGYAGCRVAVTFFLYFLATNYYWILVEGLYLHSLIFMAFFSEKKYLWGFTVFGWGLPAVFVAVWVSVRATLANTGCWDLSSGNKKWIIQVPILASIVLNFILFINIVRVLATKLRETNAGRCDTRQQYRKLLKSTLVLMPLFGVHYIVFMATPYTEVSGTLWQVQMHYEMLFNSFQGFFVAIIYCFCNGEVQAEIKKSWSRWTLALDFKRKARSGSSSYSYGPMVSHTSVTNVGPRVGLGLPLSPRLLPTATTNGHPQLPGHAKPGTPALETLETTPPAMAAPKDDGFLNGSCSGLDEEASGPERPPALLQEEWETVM
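HEK-293-derived GP2 cells expressing PTHR1 and a GloSensor cAMP reporter, 3,000/well, plated overnight, given luciferin plus IBMX (each 0.5 mM as added) for 1 h at 37 °C, then compound for 1 h at 37 °C. Luminescence was read after 15 min at room temperature.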
DRD3 agonist = D3 dopamine receptor (human) agonism | P35462 | D3R DiscoveRx beta-arrestin cells, luminescence, 90 min | max activation, % | 410,000 tested, 0.58% active; in the data active = max activation above about 30%; note: 0% is about no effect
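Cells at 1500/well, incubated overnight, then treated with pinned compounds (dopamine as control) for 90 min at 37 degrees C. DiscoveRx reagent added for 30 - 60 minutes at room temperature; luminescence read.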
* = called active by the depositor; i = inactive; ? = inconclusive; . = not tested or not shown; [ ] = remark or other dose. Sampled rows, rich in hits. Any-hit rate of the full collection: about 3.7%. Unless noted, calls come from the whole dose curve; as a rule, active = well fitted curve in the direction sought with a large enough effect; inconclusive = small, poorly fitted or top-dose-only effect, or another doubt; inactive = no such curve, though single readings can be large; an effect the other way counts as inactive or inconclusive.

SMILES | BRCA1 expr act | D3 antag | RGS4 inh | B2AR arrestin | PTHR1 ag | DRD3 agonist
O=C(CSc1ncccn1)NC(=O)Nc1ccc2c(c1)OCCO2 | 13µM* | 7 | -13% | 0% | -10% | -2
CC(Cc1ccccc1)C(=O)NCc1ccncc1 (stereo unspecified) | 6% | ? | 0% | 0% | -12% | -10
O=C(NCc1ccccc1)C1CCC(CNc2c(N3CCCCC3)c(=O)c2=O)CC1 (stereo unspecified) | 1% | -5 | 10% | -4% | -5% | -3
CCOC(=O)C1=C(CSc2nc3ccccc3s2)NC(=O)NC1c1ccc(OC)cc1 (stereo unspecified) | -105% | 7 | 0% | 0% | i | 23
COc1cc(C(=O)NC2CCN(Cc3ccccc3)CC2)cc(Cl)c1OC | -16% | -99* | -13% | 0% | i | -19
N/C(=N\OCc1ccc([N+](=O)[O-])cc1)c1ccncc1 | ? | -8 | -20% | 0% | -14% | 1
Cc1ccc(C2=CC(=O)C[C@H](c3ccc4c(c3)OCO4)C2)cc1 | 0% | -7 | -1% | 0% | -15% | -9
CCOc1ccc(S(=O)(=O)N(C)c2ccc(OCC(=O)NCC3CCCCC3)cc2)cc1 | -74% | -79* | 8% | 0% | i | -11
Cc1ccc(OCc2ccc(C(=O)Nc3ccc(S(N)(=O)=O)cc3)o2)cc1 | 10µM* | 4 | 10% | 0% | -18% | 16
COc1cc2c(cc1OC)C(COc1ccc([N+](=O)[O-])cc1)N(C(C)=O)CC2 (stereo unspecified) | -19% | 14 | 25% | -1% | -46% | 1
C=CCOc1ccc(Cl)cc1-c1noc(-c2csc([C@H]3C[C@H](O)[C@@H](CO)O3)n2)n1 | 30% | 0 | . | . | i | 5
CCOc1ccc(NC(=O)N(O)C2(C#N)CCCCC2)cc1 | 4% | -2 | -18% | . | i | -2
COc1cc(S(=O)(=O)N2CCN(C)CC2)ccc1Cl | 9% | -87* | 9% | -1% | i | 0
CC1CCN(C(=O)CSc2c3c(nc4ccc(Cl)cc24)CCCC3)CC1 | . | . | 1% | . | -44% | 69*
CCOC(=O)c1cnc(-n2nc(C)cc2C)nc1Nc1ccc(C)cc1 | -11% | 3 | -21% | 0% | i | -2
O=C(NCc1ccc2c(c1)OCO2)C1CCN(Cc2cnn(-c3ccccc3)c2-n2cccc2)CC1 | -3% | ? | -31% | . | 11%[57.5 µM] | -13
O=C1C(Nc2ccccc2)=C/C(=N/S(=O)(=O)c2cccs2)c2ccccc21 | -84% | -85* | -17% | -1% | i | -38
CCC(=O)N1CCN(c2ccc(NC(=O)c3cc4ccccc4o3)cc2Cl)CC1 | -92% | 21 | 22%[11.4 µM] | 0% | -20% | 15
Nc1ccc(Oc2cc(N)cc(Oc3ccccc3)c2)cc1 | 7.1µM* | 5 | 8% | 0% | i | 0
CCCCCCCCSC1=CC(=O)C(OC)=C(OC)C1=O | -79% | -106* | . | . | -44% | -13
COc1ccc(-n2nc(C(=O)NCC(=O)NCCC3=CCCCC3)c3ccccc3c2=O)cc1OC | -15% | 37 | 11% | 0% | i | 0
COc1ccccc1N1CCN(CCCCNC(=O)c2ccc(-c3ccc(C(C)=O)cc3)cc2)CC1 | . | . | ? | . | . | -7
O=C(Nc1nc2ccccc2[nH]1)C1CCCC1 | ? | -2 | 35% | 0% | -59% | 1
Cc1csc(N=Nc2ccc(N(C)C)cc2)[n+]1[O-] | ? | -102* | . | . | -33% | -20
CCOc1ccc(NS(=O)(=O)c2c(C)nc3sc(CC)nn3c2=O)cc1 | 0% | -53* | -9% | 0% | -7% | 0
SMILES | BRCA1 expr act | D3 antag | RGS4 inh | B2AR arrestin | PTHR1 ag | DRD3 agonist
Cc1c(CNC2CCCCC2)c(C(=O)O)c(C)n1Cc1ccc(F)cc1 | . | . | 13% | . | -1% | -11
Cc1ccc(CN(C)C(=O)CCNC(=O)c2ccc(Cl)cc2)o1 | -11% | -27 | . | . | -54% | -9
Cc1ccc(-n2nnnc2SCC(=O)c2c(N)n(C3CC3)c(=O)[nH]c2=O)cc1C | -18% | 14 | 10% | 0% | i | 2
Cc1c(-c2ccc(O)cc2)n(Cc2ccc(OCCN3CCCCCC3)cc2)c2ccc(O)cc12 | . | . | . | . | . | -25
O=C(Nc1ccc(Oc2cccnc2)cc1)c1ccccc1F | 4µM* | -2 | -9% | 1% | -30%[57.5 µM] | 0
COc1ccccc1OCC1CNC(=O)O1 (stereo unspecified) | . | . | . | . | . | 0
C[C@H](O)[C@@H]1CN2CCc3c([nH]c4ccc(-c5ccc6c(c5)OCO6)cc34)[C@@H]2C[C@@H]1N(C)C(=O)NC1CCCCC1 | -80% | -30 | . | . | 7% | -3
O=Cc1cc(Cl)ccc1OCCN1CCC(Cc2ccccc2)CC1 | -22% | ? | 5% | 8% | -30% | -23
CC1(C)CC(=O)c2cc(-c3nc(-c4ccc(F)cc4)cs3)c(=O)[nH]c2C1 | . | . | -21% | . | i | -2
Cc1ccc(C(=O)c2cc3ccccc3o2)cc1C | 11µM* | 20 | 21% | 0% | -38% | -5
Cc1cccc(C)c1Nc1nn2c(=O)c3cc4c(cc3nc2s1)OCO4 | . | . | 18% | . | -2% | 5
Cc1ccc(C(NC(=O)/C=C\c2ccc3c(c2)OCO3)C(=O)Nc2ccc3c(c2)OCO3)cc1 (stereo unspecified) | -7% | -88* | 13% | 1% | i | -28
O=c1[nH]c(=O)n(C2C[C@H](O)[C@@H](CO)O2)cc1C(F)(F)F (stereo partly specified) | -31% | 14 | 5% | 0% | -21% | 19
COc1ccc(C(=O)NC2CC3CCCC(C2)N3Cc2ccccc2)cc1OC (stereo unspecified) | 10% | -94* | 26% | 0% | 3% | -25
COc1ccc(C(O)(C(C)C)C(CN2CCOCC2)c2ccc(Cl)cc2)cc1 (stereo unspecified) | -21% | -55* | 13% | -1% | i | -7
CC(C)(C)c1ccc(/C=C(\c2nc3ccccc3[nH]2)S(=O)(=O)c2ccccc2)cc1 | -92% | -66* | 11%[11.4 µM] | . | -93% | -10
O=C(CN1CCC(C(=O)c2ccc(F)cc2)CC1)Nc1ccc(F)cc1 | -9% | -71* | -9% | 0% | -9%[57.5 µM] | 1
N#Cc1c(NC(=O)CCN2C(=O)c3ccccc3C2=O)oc(-c2ccccc2)c1-c1ccccc1 | -9% | -85* | 1% | 0% | i | -6
O=C(CCC(=O)Nc1ccc(Br)cc1)N/N=C/c1cc([N+](=O)[O-])ccc1O | -69% | -59* | 0% | 0% | -35% | -15
O=C(O)c1ccc(Nc2ccc([N+](=O)[O-])c3nonc23)cc1 | 0% | -77* | 17% | 0% | -17% | -18
CCCCC/C=C\C/C=C\C/C=C\C/C=C\CCCC(=O)OC(CO)CO | . | . | -110%[56.9 µM] | . | . | .
CN(C)/C=C/C(=O)c1ccc(-n2cccc2)cc1 | 7.9µM* | -2 | -9% | 0% | -5% | 7
CCOC(=O)c1cnc(Nc2nc3ccccc3o2)nc1CSC(=S)N(CC)CC | 0% | -60* | 11% | ? | -12% | -8
